Measurements taken from PubChem BioAssay AID777 (Sanford-Burnham Center for Chemical Genomics, 2007).
The whole screen tested about 96,000 compounds, of which about 19,000 (20%) were called active. These entries were drawn from the full list. Unmarked numbers belong to inactive results.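 The calls were made as follows: active = blocking of liver enzyme CYP2C9 beyond about 50% at 5 µM (limit read from the data); inactive = the rest.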

The compounds below were run against Cytochrome P450 2C9 (Homo sapiens) (UniProt P11712) (assay: blockers of cytochrome P450 2C9 activity – biochemical, luminescence, ADME assay, primary screen (AID 777)). Conditions: CYP2C9 Supersomes, luciferin-H conversion, at 5 µM, hits give high values.
Cytochrome P450 2C9 (Homo sapiens), sequence (P11712 whole entry, looked up): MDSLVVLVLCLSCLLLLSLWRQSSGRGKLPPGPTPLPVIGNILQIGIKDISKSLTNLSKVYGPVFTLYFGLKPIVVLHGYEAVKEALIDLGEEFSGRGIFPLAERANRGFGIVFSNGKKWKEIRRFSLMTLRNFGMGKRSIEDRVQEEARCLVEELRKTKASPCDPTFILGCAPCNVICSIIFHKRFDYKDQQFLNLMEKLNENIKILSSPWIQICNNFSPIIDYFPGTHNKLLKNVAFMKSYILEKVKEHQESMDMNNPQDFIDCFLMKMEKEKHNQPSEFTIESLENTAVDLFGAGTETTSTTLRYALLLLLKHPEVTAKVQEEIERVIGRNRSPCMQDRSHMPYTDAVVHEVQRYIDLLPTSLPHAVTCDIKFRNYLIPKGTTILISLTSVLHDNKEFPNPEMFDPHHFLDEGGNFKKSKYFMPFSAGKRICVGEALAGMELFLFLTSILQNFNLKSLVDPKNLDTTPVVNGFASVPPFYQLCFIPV
Compound `Cc1ccc2c(c1)C(O)(CC(=O)c1cccnc1)C(=O)N2` (centres undefined) has an inhibition of 8.4%. In the case of `O=C(CN1CCN(c2ccccc2F)CC1)c1ccc2c(c1)OCO2`, the inhibition is reported as 74.2% (active). `COc1ccc2c(c1)SC(C)CC2=O` (centres undefined) was tested, and the inhibition was 12.7%. For `COC(=O)c1cc(NC(=O)CC2C(=O)NCCN2C(=O)c2ccc(F)cc2)cc(C(=O)OC)c1` (centres undefined), the inhibition was 46.6%. For `Cc1ccc(NC(=S)NC(NC(=O)Cc2cccc3ccccc23)C(Cl)(Cl)Cl)cc1` (centres undefined), the inhibition was 96.6% (active). With `CC(c1ccco1)N(C(=O)COc1ccccc1[N+](=O)[O-])c1ccccn1` (centres undefined) the inhibition was 8.1%. For `Clc1cccc(N=C2NN=C(c3ccc4c(c3)OCCO4)CS2)c1`, the inhibition was 77.7% (active). For `CCn1c2ccccc2c2cc(NC(=S)N3CCOCC3)ccc21`, the inhibition was -46.3%. With `O=C(c1ccc2c(c1)N(Cc1ccc(F)cc1)C(=O)CS2)N1CCOCC1` the inhibition was 1.7%. Work on `OCCNCCCCOc1ccccc1F` yielded an inhibition of -0.4%. Compound `CCOC(=O)c1oc2ccccc2c1NC(=O)c1cccs1` has an inhibition of 20.2%. In the case of `Cc1cc(C)c2nc(N3CCCC3)c(C#N)cc2c1`, the inhibition is reported as 9.6%. `CCn1c(=O)c(=O)n(CC)c2cc(S(=O)(=O)N3CCc4ccccc43)ccc21` was tested, and the inhibition was 96.5% (active). In the case of `Cc1ccccc1CN1CCN(C(=O)c2cccc(F)c2)CC1`, the inhibition is reported as 85.6% (active). For `Cc1cccc(C(=O)Nc2ccccc2-c2nnn(CC(=O)Nc3ccc4c(c3)OCCO4)n2)c1`, the inhibition was 4.2%. Compound `C(=N/N1CCN(c2ccccc2)CC1)/c1cccs1` has an inhibition of 40.3%. `O=C(Nc1nnc(SCc2c(Cl)cccc2Cl)s1)C1CCCO1` (centres undefined) was tested, and the inhibition was -65.7%. With `Cc1cc(N2CCCC2=O)cc(C)c1S(N)(=O)=O` the inhibition was -21.5%. `Cc1ccccc1C(OCC(O)CN1CCCCC1CCO)c1ccccc1` (centres undefined) showed an inhibition of -0.6%. With `C=CCc1cccc2cc(C(=O)N3CCN(C(=O)OCC)CC3)c(=O)oc12` the inhibition was -112%. `COC(=O)c1ccc(S(=O)(=O)c2ccc(C(=O)OC)s2)s1` showed an inhibition of 49.3%. `O=C(NCN1CCN(CCO)CC1)c1cnccn1` showed an inhibition of 10.7%. For `Cn1cnc([N+](=O)[O-])c1Sc1ccccc1`, the inhibition was 8.6%. `COc1ccc(OC)c(S(=O)(=O)Nc2ccccc2F)c1` was tested, and the inhibition was 57.6% (active). In the case of `CC1CCC(NS(=O)(=O)c2ccc3c(c2)n(C)c(=O)c(=O)n3C)CC1` (centres undefined), the inhibition is reported as 8.5%. `Cn1c2ccccc2c2c(C(=O)N3CCN(c4ccc(F)cc4)CC3)cn(C3CCCC3)c(=O)c21` was tested, and the inhibition was 89.6% (active). `CCC(=O)Nc1ccc(C(=O)Nc2ccc3c(c2)C(=O)N(CC2CCCO2)C3=O)cc1` (centres undefined) showed an inhibition of 18.8%. In the case of `CCOc1c(Cl)cc(/C=N/O)cc1OC`, the inhibition is reported as -30%. Work on `C=CCNC(=S)NNc1ncnc2sc3c(c12)CC(C)(C)OC3` yielded an inhibition of 19.6%. Work on `COC(=O)c1cc(S(=O)(=O)NC2CCN(Cc3ccccc3)CC2)cn1C` yielded an inhibition of -9.6%. `COc1cc(C(=O)NC(=S)NCc2ccco2)cc(OC)c1OC` was tested, and the inhibition was 18.9%. `Cc1cc(C)c(S(=O)(=O)NCCCN2CCOCC2)cc1Br` was tested, and the inhibition was -101%. With `COc1ccc(C(=O)N(CCN2CCOCC2)CC(=O)NC2CCCC2)cc1OC` the inhibition was -13.4%. `Cc1nc2nc[nH]n2c(=O)c1NC(=O)c1cccc(OCC(C)C)c1` showed an inhibition of 7.2%. `O=C(c1ccc(S(=O)(=O)N2CCOCC2)cc1)N1CCN(c2ccccc2)CC1` gave an inhibition of -4.5%. `O=C(CCSCCc1ccccn1)Nc1nccs1` was tested, and the inhibition was 81% (active). In the case of `CC(C)(C)c1cc2cccnc2n1Cc1cccc(F)c1`, the inhibition is reported as 6.5%. For `COc1ccc(NCc2nnc(SCc3ccccc3)n2-c2ccc(OC)cc2)cc1`, the inhibition was 59.6% (active). `CCC1=C/C(=C\c2ccc3c(c2)OCO3)C(=O)S1` gave an inhibition of 16.7%. `COC(=O)c1ccc(CSc2nc3cc(Cl)ccc3o2)cc1` was tested, and the inhibition was -7.6%. `Cc1cccc(NC(=O)CN2C(=O)CNC2=O)c1` gave an inhibition of -16.3%. `CCN1CCN(c2c(Cl)cccc2NC(=O)c2ccc(Br)o2)CC1` was tested, and the inhibition was 64.7% (active). Work on `O=C1CCc2cc(S(=O)(=O)N3CCC(C(=O)NCc4ccccc4Cl)CC3)ccc2N1` yielded an inhibition of 24.7%. Compound `Cc1ccc(C2NC(=S)NC3=C2N2CCC3CC2)cc1` (centres undefined) has an inhibition of 1.3%. Work on `COc1ccc(C(=O)Nc2ccc3c(c2)OCO3)cc1OC` yielded an inhibition of 1.7%. `O=C(COC(=O)c1ccc(S(=O)(=O)N2CCc3ccccc3C2)cc1)NC(=O)NCc1ccco1` gave an inhibition of 10.9%. `S=C(NCc1cccs1)Nc1ccc(Cl)cc1` was tested, and the inhibition was 53% (active). In the case of `COC(=O)C1=C(C)N=C2SC(C)C(=O)N2C1/C=C/c1ccccc1` (centres undefined), the inhibition is reported as 48.6%. Compound `CCOC(=O)c1c(NC(=O)/C=C/c2ccco2)sc(C)c1C` has an inhibition of -4%. For `CCNc1nc(N)nc(-c2cc(Cl)ccc2OC)n1`, the inhibition was -0.8%. For `COc1ccccc1OCCOc1ccc(/C=N/n2cnnc2)cc1`, the inhibition was 44.5%. `CC(NCCO)C(=O)C12CC3CC(CC(C3)C1)C2` (centres undefined) showed an inhibition of -0.7%. `CC(=NC1CCN(Cc2ccccc2)CC1)c1c(O)[nH]c(=O)[nH]c1=O` gave an inhibition of -1.3%. `Cc1cc(C)n(-c2c(F)c(F)c(COC(=O)c3ccccc3)c(F)c2F)n1` showed an inhibition of 2.6%. Compound `Cc1nnc(NC(=O)CSc2nccn2-c2cccc(C)c2C)s1` has an inhibition of 39.9%. Work on `CCOc1ccccc1C1CC(c2ccccc2)Nc2nc(N)nn21` (centres undefined) yielded an inhibition of 12.8%. Compound `N#Cc1cccc(CSc2nnc(CCCO)n2-c2ccccc2)c1` has an inhibition of 11.5%. Work on `N#CC1=C(SCc2ccccc2)NC(=O)C(C#N)C12CCCC2` (centres undefined) yielded an inhibition of 46.5%. `CC1(C)Cc2cccc(OCC(=O)Nc3nccs3)c2O1` gave an inhibition of 31%. Work on `CCn1c(CNc2ccc(OC)cc2)nnc1SCC(=O)c1ccc(OC)cc1` yielded an inhibition of 25.4%. In the case of `COc1ccc(NC(=O)Nc2cccc3cccnc23)cc1`, the inhibition is reported as -39.1%. `O=C(Nc1cccn(Cc2c(Cl)cccc2Cl)c1=O)c1ccc(Cl)cc1` was tested, and the inhibition was 71.8% (active). With `O=C(O)CSC(NC(=O)c1cccnc1)(C(F)(F)F)C(F)(F)F` the inhibition was 3.1%. For `c1ccc(CCn2nnnc2CN2CCN(C3CCCC3)CC2)cc1`, the inhibition was -1.3%. `CC1=CC(C)(C)N(C(=O)CSc2nccn2C)c2cc(C)ccc21` was tested, and the inhibition was 61.4% (active). Work on `COCCCNC(=O)C1CC(=O)N(c2ccc(C)cc2)C1` (centres undefined) yielded an inhibition of -1.7%. With `CCCCCCCC(=O)NC(Nc1ccccc1OC)C(Cl)(Cl)Cl` (centres undefined) the inhibition was 12.1%. `CC(C)c1cc(C(=O)O)n[nH]1` showed an inhibition of 1.1%. `COc1ccccc1-n1cnc2cc(C(=O)NCC3CCCO3)ccc21` (centres undefined) was tested, and the inhibition was -36.5%. With `O=C(Nc1nc2cc3c(cc2s1)OCCO3)c1cccc(S(=O)(=O)N2CCOCC2)c1` the inhibition was 50.9% (active). In the case of `O=c1c2ccccc2nc2n1C(CSCc1cccc(C(F)(F)F)c1)CS2` (centres undefined), the inhibition is reported as 38.6%. For `CC(C)C(c1nnnn1CCc1ccccc1)N1CCN(C(=O)c2ccco2)CC1` (centres undefined), the inhibition was 27.7%. `COc1cccc(N2CCN(C3CC(=O)N(c4ccc(Cl)cc4)C3=O)CC2)c1` (centres undefined) showed an inhibition of 11.2%. For `O=C(c1cccs1)N1CCCC(c2nc(-c3ccc(F)cc3)no2)C1` (centres undefined), the inhibition was 76.9% (active). Work on `CCC(=O)N(Cc1cc2cc(OC)ccc2[nH]c1=O)c1ccccc1C` yielded an inhibition of 36.4%. `CSc1cccc(NC(=O)CSc2ccccc2)c1` was tested, and the inhibition was 73.2% (active). With `CN1CCN(CCCNC(=O)c2cc3c(=O)oc4ccccc4c3s2)CC1` the inhibition was -15.9%. `Cc1ccc2oc(=O)c3cnn(CC(=O)N4CCN(c5ccccn5)CC4)c3c2c1` gave an inhibition of 20.1%. In the case of `O=C(Nc1ccc(Cl)cc1)c1cc2nc(C3CC3)cc(C(F)(F)F)n2n1`, the inhibition is reported as -1.8%. With `CC(CCc1ccccc1)NC(=O)c1ccc(Br)o1` (centres undefined) the inhibition was 18.7%. Work on `CCOc1ccc(C(=O)NC(C(=O)NCc2ccccn2)C(C)C)cc1` (centres undefined) yielded an inhibition of 6.7%. Work on `COc1ccccc1-c1nc(C#N)c(N2CCC(C(N)=O)CC2)o1` yielded an inhibition of -9.8%. `O=C(CCCn1c(SCC(=O)c2ccc(F)cc2)nc2ccccc2c1=O)NCc1ccco1` was tested, and the inhibition was 95% (active). Compound `O=C1CCC(=O)N1CCOP1(=O)COc2ccccc2OC1` has an inhibition of -19.3%. With `O=C(Nc1c(-c2ccccc2)nc2c(Br)cc(Br)cn12)c1ccco1` the inhibition was 15.6%. `COc1ccccc1Oc1ccc(S(=O)(=O)Nc2cccnc2)cc1` was tested, and the inhibition was 84.9% (active). Work on `CCOc1cc(N2CCOCC2)c(OCC)cc1NC(=O)COc1cccc2cccnc12` yielded an inhibition of 0%. With `Cc1ccc(-c2noc(CSc3nnnn3-c3ccccc3)n2)cc1` the inhibition was 85.5% (active). Work on `CN(C(=O)CSc1nnnn1-c1ccccc1)C1CCCCC1` yielded an inhibition of 36.3%. For `Cc1noc(C)c1S(=O)(=O)N(CC(=O)Nc1ccc2c(c1)OCCO2)c1ccc(C(C)C)cc1`, the inhibition was 72.5% (active). `CS(=O)(=O)N1CCN(c2cccc(Cl)n2)CC1` showed an inhibition of 19.9%. `C=CCN(N=Nc1cccc([N+](=O)[O-])c1)c1cccc([N+](=O)[O-])c1` was tested, and the inhibition was 46.4%. `CCCCCN1CC(O)=C(c2nc(-c3ccc(Cl)cc3)cs2)C1=N` was tested, and the inhibition was 62.1% (active). With `COc1ccc(OC)c(C(=O)CSc2nnc(-c3cccs3)o2)c1` the inhibition was 54.4% (active).
